Among the data in PubChem BioAssay (NCATS) are Potency and max response values, retold here.

Inconclusive results are not listed. Unmarked numbers belong to inactive results. Activity calls are given as the source filed them. Calls come from the whole dose curve; as a rule, active = well fitted inhibition curve with a large enough effect; inconclusive = small, poorly fitted or top-dose-only effect; inactive = flat fitted curve, though single readings scatter.

One test deals with PC49. The test is described as follows: qHTS profiling for inhibitors of Plasmodium falciparum proliferation (AID 504749). Note: potency is the fitted concentration of half-maximal effect. As to conditions: P. falciparum in erythrocytes, SYBR Green DNA, 72 h; series mostly up to 28.7 µM. In a few lines: (§1)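 Each compound contacts P. falciparum-infected red blood cells for 72 h at 37 C; lysis buffer (Tris, EDTA, saponin, Triton X, SYBR Green I) is added and fluorescence measured next morning; values normalized to controls.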
For orientation: qHTS replaces the single test concentration by a dilution series.

The next test concerns SC27B. Described as above. As to conditions: P. falciparum in erythrocytes, SYBR Green DNA, 72 h; series mostly up to 28.7 µM. A digest of the protocol:
as §1

In a further test the test system is TAB113. Described as above. The conditions noted are these: P. falciparum in erythrocytes, SYBR Green DNA, 72 h; series mostly up to 28.7 µM. A digest of the protocol:
as §1

A further test concerns TAB165. Described as above. As to conditions: P. falciparum in erythrocytes, SYBR Green DNA, 72 h; series mostly up to 28.7 µM. A digest of the protocol:
as §1

A further test relates to KB-3-1. The test is described as follows: Cytotoxic Profiling of Annotated Libraries Using Quantitative High-Throughput Screening (AID 1296008). Note: % is set by controls: 0 for no effect and ±100 for the full control effect. The conditions noted are these: Five cell lines viability, CellTiter-Glo ATP luminescence, 48-72 h; max response: active compounds read low. A digest of the protocol:
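Cells exposed to compounds for 48 or 72 hr at 37 degrees Celsius. Viability read as ATP-coupled luminescence with CellTiter-Glo after 10 min at room temperature.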
(In general: ATP-based viability assays read luminescence as a measure of living cells.)

The next test has as its system W2. The experiment in a line: qHTS profiling for inhibitors of Plasmodium falciparum proliferation (AID 504749). Note: potency is the fitted concentration of half-maximal effect. As to conditions: P. falciparum in erythrocytes, SYBR Green DNA, 72 h; series mostly up to 28.7 µM. In a few lines:
as §1

The subject of another test is PC26. The test is described as above. As to conditions: P. falciparum in erythrocytes, SYBR Green DNA, 72 h; series mostly up to 28.7 µM. In a few lines: as §1
In the next test the test system is TAB109. Described as above. As to conditions: P. falciparum in erythrocytes, SYBR Green DNA, 72 h; series mostly up to 28.7 µM. A digest of the protocol:
as §1
Note: nearly all actives have a fitted effect of over 60% in size.

In the case of `OC(c1ccccc1)(c1ccccc1)C1CN2CCC1CC2` (stereo not drawn), the Potency with PC49 is 1 µM (active). Further, the Potency entry in the test on SC27B, in the test with TAB113 and with TAB165 was “inactive” each time. Moreover, the max response with KB-3-1 is -22.3%.

Turning to `C[C@@H](Cc1ccccc1)NCCC(c1ccccc1)c1ccccc1`, the Potency result with PC49 is “inactive”. Also, the Potency in the test on W2 was 2.87 µM (active). Also, the max response with KB-3-1 was -4.5%.

For the compound `O=C1CC[C@@]2(O)C3Cc4ccc(O)c5c4C2(CCN3CC2CC2)[C@H]1O5` (stereo partly drawn), the Potency entry in the test with PC26, in the test on PC49, in the test with SC27B, in the test on TAB109, in the test with TAB113 and with TAB165 was “inactive” each time.

As for `F/C(COc1ccc2c(c1)[nH]c1ccccc12)=C1/CN2CCC1CC2`, the Potency is 2.82 µM (active) in the test on PC49; 10 µM (active) with SC27B; 7.94 µM (active) in the test on TAB109; 4.47 µM (active) with TAB165; 1.51 µM (active) with W2. In the test on KB-3-1, the max response is -8.12%.

As for `CCCN1CCCC2Cc3[nH]ncc3CC21` (stereo not drawn), the Potency entry in the test on PC49, with SC27B, with TAB109, in the test with TAB113 and with TAB165 was “inactive” in each case.

On to `Oc1cccc[c]1[Hg][Cl]`, for which the Potency with PC26 was 12 µM (active); in the test with PC49, 14.1 µM (active); in the test on SC27B, 10 µM (active); in the test with TAB109, 3.98 µM (active); in the test on TAB113, 10 µM (active); with TAB165, 7.94 µM (active). Besides, the Potency with W2 was 4.78 µM (active).

Consider `COC([CH2][Hg])CNC(=O)c1ccccc1OCC(=O)O` (stereo not drawn), for which the Potency entry in the test with PC26, in the test on PC49, with SC27B, in the test with TAB113, in the test with TAB165 and in the test with W2 was “inactive” in each case.
